Experimental data reported in PubChem BioAssay (EPA / NIEHS).
Inconclusive results are not listed. The source made the active and inactive calls. Rule for the calls: active = hit-call score of the fitted dose curve at least 0.9, where 1 is the maximum; inconclusive = response in the unintended direction; inactive = score below 0.9.

target: Cellular tumor antigen p53 (Homo sapiens) (UniProt P04637); assay: TOX21_p53_BLA_p3_ratio: Tox21 HCT-116 p53 Agonism Beta-lactamase Assay, Ratio, Phase 3 (AID 2283596)
Sequence (P04637 whole entry, looked up, the tested form may be a part): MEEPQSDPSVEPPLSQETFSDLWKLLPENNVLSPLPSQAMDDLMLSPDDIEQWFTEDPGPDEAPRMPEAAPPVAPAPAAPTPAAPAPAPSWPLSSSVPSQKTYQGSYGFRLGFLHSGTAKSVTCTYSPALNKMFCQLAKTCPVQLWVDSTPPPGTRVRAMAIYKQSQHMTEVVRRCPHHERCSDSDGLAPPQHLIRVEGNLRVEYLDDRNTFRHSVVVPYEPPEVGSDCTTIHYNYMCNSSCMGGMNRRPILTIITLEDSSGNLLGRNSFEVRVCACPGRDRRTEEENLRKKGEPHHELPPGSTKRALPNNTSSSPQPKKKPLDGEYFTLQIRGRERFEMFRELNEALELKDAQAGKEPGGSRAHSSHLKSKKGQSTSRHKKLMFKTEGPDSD
From the text: TOX21_p53_BLA_p3 is a cell-based, single-readout assay that uses HCT116, a human intestinal cell line, […] in a 1536-well plate.TOX21_p53_BLA_p3_ratio is an assay readout measuring reporter gene via receptor activity and designed using inducible reporter (beta lactamase induction) detected with GAL4 b-lactamase reporter gene. The signal is derived from the ratio of cleaved (ch2) to uncleaved (ch1) reporter gene substrate used as the measure of target activity.Data from the assay component TOX21_p53_BLA_p3_ratio was analyzed into 1 assay endpoint. This assay endpoint, TOX21_p53_BLA_p3_ratio, was analyzed in the positive analysis fitting direction relative to DMSO as the negative control and baseline of activity. Using a type of inducible reporter, gain-of-signal activity can be used to understand changes in the reporter gene as they relate to the gene TP53. Furthermore, this assay endpoint can be referred to as a primary readout, because this assay has produced multiple assay endpoints where this ratio serves a reporter gene function to understand target activity. To generalize the intended target to other relatable targets, this assay endpoint is annotated to the DNA binding intended target family, where the subfamily is tumor suppressor.
Thawing Method: Place 14 mL of pre-warmed thaw medium into a 15 mL of conical tub. Remove the vial of cells to be thawed from liquid nitrogen and thaw rapidly by placing at 37C in a water bath with gentle agitation for 1-2 minutes. Decontaminate the vial by wiping with 70% ethanol before opening in a biological safety cabinet. Transfer the vial contents drop-wise into 14 mL of thaw medium in a sterile 15-mL conical tub. Centrifuge cells at 900 rpm for 4 minutes and resuspend in thaw medium. Transfer contents to the T75 tissue culture flask containing Thaw Medium and place flask in a humidified 37C/5% CO2 incubator. Switch to growth medium at first passage.Propagation Method: Aspirate medium, rinse once in DPBS, add 0.25% Trypsin/EDTA and swirl to coat the cell evenly. Add an equal volume of Growth Medium to inactivate Trypsin after 2-3 minutes incubation at 37C. Centrifuge cells at 900 rpm for 4 minutes and resuspend in growth medium. Cell should be passage or fed at least twice a week.Assay Protocol: Harvest cells from culture in growth medium and resuspend in assay medium. 2.2 Dispense 4000 cells/5 uL/well into 1536-well black/clear bottom plates using a Multidrop dispenser. After the cells were incubated at 37C for 5 hours, 23 nL of compounds dissolved in DMSO were transferred to the assay plate by a PinTool resulting in a 217-fold dilution. Incubate the plates for 16 hours at 37C, 5% CO2. Add 1 uL of 6X LiveBLAzer FRET B/G (CCF4-AM) Substrate Mixture to each well using a BioRAPTR dispenser and incubate the plates at room temperature for 2 hours. Measure fluorescence intensity at 460 and 530 nm emission and 405 nm excitation by an Envision detector. Data is expressed as the ratio of 460nm/530nm emissions. Add 4 uL of Cell-titer Glo to each well using BioRAPTR and incubate the plates at room temperature for 2 hours. Measure fluorescence intensity by a VewLux plate reader.

Structure (SMILES)	outcome
Cc1ccc(/C(=C\CN2CCCC2)c2ccccn2)cc1	inactive
C=C1[C@H](CO)[C@@H](O)C[C@@H]1n1cnc2c(=O)[nH]c(N)nc21	inactive
CO/N=C(\C(=O)N[C@@H]1C(=O)N2C(C(=O)O)=C(C[N+]3(C)CCCC3)CS[C@H]12)c1csc(N)n1	inactive
NCCCC(=O)O	inactive
Cc1nnc(C(=O)NC(C)(C)c2nc(C(=O)NCc3ccc(F)cc3)c(O)c(=O)n2C)o1	inactive
O=c1[nH][nH]c2ccccc12	inactive
CC(C)N=C=NC(C)C	inactive
Nc1nc(NC2CC2)c2ncn([C@H]3C=C[C@@H](CO)C3)c2n1	inactive
C1=CCC2CC=CC2C1 (stereo not given)	inactive
CC[C@@H](N)CO	inactive
CCOc1ccc2ccccc2c1C(=O)N[C@@H]1C(=O)N2[C@@H]1SC(C)(C)[C@@H]2C(=O)O	inactive
CC(C)OC(=O)CCC(=O)OC(C)C	inactive
CC(=O)c1ccc(C(C)=O)cc1	inactive
CC1CCCCN1CCCOC(=O)c1ccccc1 (stereo not given)	inactive
C=CC(=O)OCC1CCCO1 (stereo not given)	inactive
COc1cc2c(cc1OC)[C@@H](c1ccccc1)CN(C)CC2	inactive
CCCCCC/C=C/C(=O)OC	inactive
COC(=O)NN	inactive
C[C@@H](O)C(=O)O	inactive
O=Nc1ccc(NO)cc1	inactive

Structure (SMILES)	outcome
COC(=O)c1cc(C(=O)OC)cc(S(=O)(=O)O)c1	inactive
NC(=O)OCC(O)COc1ccc(Cl)cc1 (stereo not given)	inactive
NC(=O)c1ccccc1[N+](=O)[O-]	inactive
Cl.Cl.N.N.[Cl-].[Cl-].[Pt+2]	inactive
CC1(C)S[C@@H]2[C@H](NC(=O)C(C(=O)Oc3ccc4c(c3)CCC4)c3ccccc3)C(=O)N2[C@H]1C(=O)O (stereo not given in full)	inactive
NS(=O)(=O)c1cc2c(cc1Cl)NC(Cc1ccccc1)NS2(=O)=O (stereo not given)	inactive
C=COCCCCO	inactive
C[N+]1(C)[C@@H]2CC(OC(=O)[C@H](CO)c3ccccc3)C[C@H]1[C@@H]1O[C@@H]12 (stereo not given in full)	inactive
Cc1ncc(COP(=O)(O)O)c(CN)c1O	inactive
O=C(NCCCN1CCOCC1)c1ccc(Cl)cc1	inactive
O=C(O)CCNC(=O)c1ccccc1	inactive
O=C1OC(=O)C2CC=CCC12 (stereo not given)	inactive
Nc1nc(N)c(-c2ccccc2)s1	inactive
CC(C)(O)CCC(C)(C)O	inactive
CN1CCN(C2=Nc3ccccc3Oc3ccc(Cl)cc32)CC1	inactive
O=c1c(O)c(O)c1=O	inactive
NNc1nnc(Cc2ccncc2)c2ccccc12	inactive
C#C[C@]1(O)CC[C@H]2[C@@H]3CCC4=CC(=O)CC[C@@H]4[C@H]3C(=C)C[C@@]21CC	inactive
N=C(N)c1ccccc1	inactive
CC(=O)c1cnccn1	inactive
